Screening results: PubChem BioAssay, National Center for Advancing Translational Sciences (NCATS)
BAZ2B block = BAZ2B (human) inhibition; Q9UIF8; AlphaScreen BAZ2B-H3K14Ac peptide displacement; Potency, µM (series often up to 114 µM), without a hit: at the highest dose activity change, negative = inhibition, most hits filed as inhibitors; actives 4.4% (n = 360,000); AID 504333; further: potency means the concentration at half of the fitted maximal effect; on the % scale 0 is the no-effect control and ±100 the full control effect; nearly all actives have a fitted effect of over 60% in size
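Multi-concentration screen (max 110 uM) measuring displacement of acetylated histone H3 peptide from BAZ2B by AlphaScreen, using 50 nM protein, 50 nM peptide and 10 ug/mL streptavidin donor plus Ni-chelate acceptor beads.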
HP1b binding inh = HP1-beta chromodomain-methylated histone interaction inhibition | AlphaScreen HP1-beta / biotin-H3K9me3 peptide binding | P83916 | Potency, µM (highest dose often 114 µM), for inactives: at the top dose activity change, negative = inhibition, actives largely listed as inhibitors | actives 0.56% (n = 390,000); further: potency means the concentration at half of the fitted maximal effect; nearly all actives have a fitted effect of over 70% in size
Target sequence (P83916 whole entry, looked up): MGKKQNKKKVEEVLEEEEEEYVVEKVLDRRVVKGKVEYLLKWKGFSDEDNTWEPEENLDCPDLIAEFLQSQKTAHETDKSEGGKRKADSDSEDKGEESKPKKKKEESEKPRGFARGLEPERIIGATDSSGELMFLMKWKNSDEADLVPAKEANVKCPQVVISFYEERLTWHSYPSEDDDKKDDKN
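Compound inhibition of the preformed complex between 50 nM HP1-beta and 50 nM biotinylated H3K9me3 peptide was read by AlphaScreen. Buffer was PBS pH 7.4 with 0.01% Tween-20. Incubations ran 30 min at room temperature, with 10 ug/mL donor/acceptor beads.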
GCN5L2 inh = inhibitors of human GCN5L2 histone acetyltransferase; Q92830; actives 0.21% (n = 390,000); AID 504327; Potency, µM (titrated, usually from 58.9 µM), without a hit: at the highest dose activity change, negative = inhibition, most hits filed as inhibitors; GCN5L2 HAT assay, ThioGlo1 CoA-SH fluorescence; further: potency means the concentration at half of the fitted maximal effect; on the % scale 0 is the no-effect control and ±100 the full control effect
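Free CoA generated was detected with ThioGlo1 (50uM) fluorescence at Ex340nm/Em540nm, read immediately and after 20 min at room temperature. Enzyme, 20 nM in HEPES pH 7.5 buffer, saw compounds 15 min before adding 75uM H3(1-25) peptide and 70uM acetyl-CoA.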
PLK1 PBD block = inhibitors of human PLK1 polo-box domain binding | P53350 | Plk1 PBD binding of FITC phosphopeptide, fluorescence polarization | Potency, µM, inactives show max response, negative = inhibition, most hits filed as inhibitors | actives 2.8% (n = 360,000); further: potency means the concentration at half of the fitted maximal effect; series mostly up to about 57 µM; on the % scale 0 is the no-effect control and ±100 the full control effect; nearly all actives have a fitted effect of over 65% in size
PI5P4Ka inh = PI5P4K alpha (human) kinase inhibition | P48426 | PI5P4Kalpha enzyme, ADP-Glo luminescence, 60 min; hits give low values | max response, % | actives 1.2% (n = 330,000) | AID 652105; active means max response of -50% or lower; inconclusive means between -30% and -50%; inactive means -30% or higher; further: value at the top dose of about 77 µM; on the % scale 0 is the no-effect control and ±100 the full control effect
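Controls without substrate or without enzyme flank wells where PI5P4Kalpha converts substrate using 5 microM ATP (final). Incubation lasts 60 minutes at room temperature; ADP formed is read by ADP-Glo luminescence.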
JMJD2A Tudor = blocks the human JMJD2A Tudor domain; actives 4.4% (n = 390,000); AlphaScreen JMJD2A-Tudor / H3K4me3 peptide binding; Potency, µM (doses to about 114 µM), inactives show at the highest dose activity change, negative = inhibition, hits mostly inhibitors; O75164; further: potency means the concentration at half of the fitted maximal effect; on the % scale 0 is the no-effect control and ±100 the full control effect; nearly all actives have a fitted effect of over 50% in size
An asterisk follows results filed as active; ? = inconclusive; . = no result given; [ ] = dose if it differs, or a comment. Shown are actives, neighbours in structure and some others; about 7% of the full set was active somewhere. Unless noted, the call rests on the fitted dose curve; in most records, active means well fitted curve in the direction sought with a large enough effect; inconclusive means small, poorly fitted or top-dose-only effect, or another doubt; inactive means no such curve, though single readings can be large; an effect the other way counts as inactive or inconclusive.

SMILES	BAZ2B block	HP1b binding inh	GCN5L2 inh	PLK1 PBD block	PI5P4Ka inh	JMJD2A Tudor
O=C(NCCN1CCOCC1)c1c(O)nc2sccn2c1=O	-28.4%	3.6%	-1.6%	-2.6%	2.8	31.6µM*
O=C(O)c1ccccc1C(=O)NCc1ccc(F)cc1	4.5%	10.1%	18.3%	-4.9%	.	-9.5%
CC(C)c1ccc(NC(=S)NCCc2c[nH]c3ccccc23)cc1	35.5µM*	?	-8.9%	-9.5%	6.7	?
CCOc1cc(C(=O)NCCc2ccc(S(N)(=O)=O)cc2)cc(OCC)c1OCC	2.1%	6.0%	-12.2%	29.9µM*	2.3	?
O=C(O)C(O)c1ccco1 (centres undefined)	8.91µM*	?	-15.4%	26.7µM*	-60.3*	22.4µM*
S=c1[nH]c2ccc(Cc3ccc4[nH]c(=S)[nH]c4c3)cc2[nH]1	-20.4%	-10.9%	-23.1%	21.2µM*	-25.4	-16.4%
CCCNC(=O)NC(=O)CN1C(=O)NC(C)(c2ccc3ccccc3c2)C1=O (centres undefined)	-7.2%	3.1%	-6.4%	-6.6%	4.8	-21.4%
C/C=C/c1ccc(OCCOCCNCc2ccccc2)c(OC)c1	50.1µM*	-12.1%	-0.3%	2.4%	-6.3	28.2µM*
CC1CCN(C(=O)C(C)NCc2ccc(F)cc2)CC1 (centres undefined)	50.1µM*	20.0%	-2.7%	16.8µM*	-8.4	10µM*
CC1=C(C(=O)Nc2cc(C(=O)N3CCN(c4cccc(C)c4)C(C)C3)ccc2C)SCCO1 (centres undefined)	?	-7.4%	-4.6%	-6.1%	-9.0	?
Cc1cccc(OC(=O)n2c(=S)oc3cc(Cl)ccc32)c1	-14.9%	3.4%	22.8%	29.9µM*	-23.3	79.4µM*
S=c1[nH]nc(-c2cc(-c3ccccc3)n[nH]2)n1/N=C/c1ccc(Cl)cc1	-20.5%	24.9%	-10.2%	-20.4%	-24.6	-31.0%
COc1ccc(-c2cc3ccc(O)c(CN4CCC(C)CC4)c3oc2=O)cc1	45.0%	47.8%[57 µM]	28.2µM*	.	.	?
Cc1cc(C)n(Cc2ccc(Cl)cc2Cl)c(=O)c1S(=O)(=O)c1ccccc1	31.7%	91.5%	-4.3%	2.9%	15.7	50.6%
CCCCOc1ccc(C2(C)NC(=O)N(C)C2=O)cc1 (centres undefined)	-3.0%	25.8%	-5.8%	-7.9%	0.1	-3.1%
CCn1cc(C(=O)NCCCOC)c(=O)c2cc(S(=O)(=O)N3CCc4ccccc4C3)ccc21	.	31.6%	-5.8%	.	.	-19.0%
CCCCN1C(=O)/C(=C/C=C2\SCCN2C)SC1=S	10µM*	28.2µM*	-18.0%	48.9%	3.7	35.5µM*
Cn1cccc1Cc1nnc(SCC(=O)Nc2ccccc2F)n1CCc1ccccc1	?	-11.1%	0.2%	-26.9%	-6.0	?
CCOC(=O)c1noc2nc(C)n(CC(=O)Nc3ccc(OC)c(Cl)c3)c(=O)c12	-0.1%	27.1%[57 µM]	-11.8%	.	.	-21.4%
COc1ccc(/C=N/NC(=O)c2cccc(Br)c2)cc1COc1ccccn1	-7.6%	16.5%	-13.1%	-2.2%	8.2	-7.2%
CCNC(=S)N(Cc1ccco1)Cc1cc2cc3c(cc2[nH]c1=O)OCCO3	6.7%	27.1%	-0.2%	-7.6%	0.8	9.7%
CCc1ccc(OCCCC(=O)NCc2ccccc2)cc1	-5.7%	?	0.8%	26.7µM*	-6.2	-27.0%[57.1 µM]
COc1ccccc1NS(=O)(=O)c1cc(NC(=O)Nc2ccc(Cl)cc2Cl)ccc1N1CCCCC1	-6.4%	?	-5.5%	?	4.7	-32.5%
S=C(NCCc1c[nH]c2ccccc12)NC1CCCCC1	?	?	3.0%	?	-18.6	35.5µM*
CCOc1ccccc1NC(=O)c1ccc2c(O)c(S(=O)(=O)c3ccccc3)c(=O)[nH]c2c1	.	.	.	-1.4%	-1.2	.
